Test results as given in ChEMBL document CHEMBL1961873, “Compounds: GSK PKIS; Assays: Nanosyn kinase panel” (2012).

Key:
[1] = target: T1, Tyrosine-protein kinase receptor TYRO3 (Homo sapiens) (UniProt Q06418); details: at 1 µM
T1 sequence (whole entry): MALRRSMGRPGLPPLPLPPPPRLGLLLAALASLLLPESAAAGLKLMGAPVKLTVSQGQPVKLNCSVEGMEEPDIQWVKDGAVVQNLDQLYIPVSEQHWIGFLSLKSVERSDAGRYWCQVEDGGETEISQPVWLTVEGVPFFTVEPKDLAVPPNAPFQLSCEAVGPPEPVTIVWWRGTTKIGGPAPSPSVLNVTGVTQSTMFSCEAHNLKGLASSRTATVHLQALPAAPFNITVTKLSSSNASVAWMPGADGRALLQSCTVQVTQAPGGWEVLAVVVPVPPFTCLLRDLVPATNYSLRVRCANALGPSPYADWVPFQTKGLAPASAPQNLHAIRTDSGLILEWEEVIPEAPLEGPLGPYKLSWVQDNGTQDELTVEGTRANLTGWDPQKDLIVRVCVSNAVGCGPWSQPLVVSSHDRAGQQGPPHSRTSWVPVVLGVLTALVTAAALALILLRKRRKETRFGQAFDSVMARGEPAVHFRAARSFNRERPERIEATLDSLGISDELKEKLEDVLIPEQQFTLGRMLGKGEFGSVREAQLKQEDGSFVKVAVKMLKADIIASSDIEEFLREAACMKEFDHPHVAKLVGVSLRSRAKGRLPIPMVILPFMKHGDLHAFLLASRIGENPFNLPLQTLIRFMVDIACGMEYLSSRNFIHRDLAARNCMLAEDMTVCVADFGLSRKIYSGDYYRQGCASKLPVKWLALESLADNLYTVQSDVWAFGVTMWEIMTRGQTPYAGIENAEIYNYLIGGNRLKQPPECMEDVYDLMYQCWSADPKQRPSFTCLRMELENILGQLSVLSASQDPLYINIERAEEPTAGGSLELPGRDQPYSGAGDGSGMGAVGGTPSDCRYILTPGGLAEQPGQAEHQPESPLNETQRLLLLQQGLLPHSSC

[2] = target: Tyrosine-protein kinase Yes (Homo sapiens) (UniProt P07947); details: at 0.1 µM
[3] = target: Tyrosine-protein kinase Yes (Homo sapiens) (UniProt P07947); details: at 1 µM
[4] = target: T2, Tyrosine-protein kinase ZAP-70 (Homo sapiens) (UniProt P43403); details: at 0.1 µM
T2 sequence (whole entry): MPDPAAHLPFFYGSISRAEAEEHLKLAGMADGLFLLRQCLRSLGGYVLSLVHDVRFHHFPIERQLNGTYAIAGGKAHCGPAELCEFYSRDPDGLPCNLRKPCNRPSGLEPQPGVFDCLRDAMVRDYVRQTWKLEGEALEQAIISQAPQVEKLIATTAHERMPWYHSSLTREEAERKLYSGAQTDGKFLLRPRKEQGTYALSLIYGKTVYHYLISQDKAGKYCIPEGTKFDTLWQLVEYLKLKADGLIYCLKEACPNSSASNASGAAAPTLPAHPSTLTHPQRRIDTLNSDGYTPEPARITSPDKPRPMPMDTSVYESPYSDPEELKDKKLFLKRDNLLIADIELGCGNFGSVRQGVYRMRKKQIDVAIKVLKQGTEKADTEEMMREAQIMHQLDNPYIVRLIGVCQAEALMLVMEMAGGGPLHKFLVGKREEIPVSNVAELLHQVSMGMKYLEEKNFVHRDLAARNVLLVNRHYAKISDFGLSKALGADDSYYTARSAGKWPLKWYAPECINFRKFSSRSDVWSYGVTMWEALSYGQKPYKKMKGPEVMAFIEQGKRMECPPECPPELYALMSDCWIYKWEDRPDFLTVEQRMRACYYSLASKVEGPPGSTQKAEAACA

[5] = target: T2, Tyrosine-protein kinase ZAP-70 (Homo sapiens); details: at 1 µM
[6] = target: Serine/threonine-protein kinase B-raf (Homo sapiens) (UniProt P15056); details: at 0.1 µM
[7] = target: Serine/threonine-protein kinase B-raf (Homo sapiens) (UniProt P15056); details: at 1 µM
[8] = tested on: Serine/threonine-protein kinase B-raf (Homo sapiens), P15056 [V600E]; details: at 0.1 µM
[9] = tested on: Serine/threonine-protein kinase B-raf (Homo sapiens), P15056 [V600E]; details: at 1 µM
[10] = target: RAF proto-oncogene serine/threonine-protein kinase (Homo sapiens) (UniProt P04049); details: at 0.1 µM
[11] = target: RAF proto-oncogene serine/threonine-protein kinase (Homo sapiens) (UniProt P04049); details: at 1 µM
[12] = target: T3, Interleukin-1 receptor-associated kinase 4 (Homo sapiens) (UniProt Q9NWZ3); details: at 0.1 µM
T3 sequence (whole entry): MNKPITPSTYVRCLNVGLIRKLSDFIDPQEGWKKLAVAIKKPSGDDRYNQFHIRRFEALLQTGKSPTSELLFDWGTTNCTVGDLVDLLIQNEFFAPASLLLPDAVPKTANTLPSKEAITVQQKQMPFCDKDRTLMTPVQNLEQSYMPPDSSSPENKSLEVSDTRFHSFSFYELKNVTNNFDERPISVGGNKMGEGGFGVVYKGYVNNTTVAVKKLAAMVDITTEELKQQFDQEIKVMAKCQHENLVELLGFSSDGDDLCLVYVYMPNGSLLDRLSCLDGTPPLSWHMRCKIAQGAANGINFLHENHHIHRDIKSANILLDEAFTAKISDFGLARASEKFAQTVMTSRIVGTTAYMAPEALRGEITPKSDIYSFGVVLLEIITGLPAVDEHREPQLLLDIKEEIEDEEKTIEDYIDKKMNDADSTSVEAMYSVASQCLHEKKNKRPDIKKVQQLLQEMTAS

[13] = target: T3, Interleukin-1 receptor-associated kinase 4 (Homo sapiens); details: at 1 µM
[14] = target: Leucine-rich repeat serine/threonine-protein kinase 2 (Homo sapiens) (UniProt Q5S007); details: at 0.1 µM
[15] = target: Leucine-rich repeat serine/threonine-protein kinase 2 (Homo sapiens) (UniProt Q5S007); details: at 1 µM
[16] = tested on: Leucine-rich repeat serine/threonine-protein kinase 2 (Homo sapiens), Q5S007 [G2019S]; details: at 0.1 µM
[17] = tested on: Leucine-rich repeat serine/threonine-protein kinase 2 (Homo sapiens), Q5S007 [G2019S]; details: at 1 µM

Leucine-rich repeat serine/threonine-protein kinase 2 (Homo sapiens), Q5S007 [G2019S], sequence (Q5S007 whole entry G2019S): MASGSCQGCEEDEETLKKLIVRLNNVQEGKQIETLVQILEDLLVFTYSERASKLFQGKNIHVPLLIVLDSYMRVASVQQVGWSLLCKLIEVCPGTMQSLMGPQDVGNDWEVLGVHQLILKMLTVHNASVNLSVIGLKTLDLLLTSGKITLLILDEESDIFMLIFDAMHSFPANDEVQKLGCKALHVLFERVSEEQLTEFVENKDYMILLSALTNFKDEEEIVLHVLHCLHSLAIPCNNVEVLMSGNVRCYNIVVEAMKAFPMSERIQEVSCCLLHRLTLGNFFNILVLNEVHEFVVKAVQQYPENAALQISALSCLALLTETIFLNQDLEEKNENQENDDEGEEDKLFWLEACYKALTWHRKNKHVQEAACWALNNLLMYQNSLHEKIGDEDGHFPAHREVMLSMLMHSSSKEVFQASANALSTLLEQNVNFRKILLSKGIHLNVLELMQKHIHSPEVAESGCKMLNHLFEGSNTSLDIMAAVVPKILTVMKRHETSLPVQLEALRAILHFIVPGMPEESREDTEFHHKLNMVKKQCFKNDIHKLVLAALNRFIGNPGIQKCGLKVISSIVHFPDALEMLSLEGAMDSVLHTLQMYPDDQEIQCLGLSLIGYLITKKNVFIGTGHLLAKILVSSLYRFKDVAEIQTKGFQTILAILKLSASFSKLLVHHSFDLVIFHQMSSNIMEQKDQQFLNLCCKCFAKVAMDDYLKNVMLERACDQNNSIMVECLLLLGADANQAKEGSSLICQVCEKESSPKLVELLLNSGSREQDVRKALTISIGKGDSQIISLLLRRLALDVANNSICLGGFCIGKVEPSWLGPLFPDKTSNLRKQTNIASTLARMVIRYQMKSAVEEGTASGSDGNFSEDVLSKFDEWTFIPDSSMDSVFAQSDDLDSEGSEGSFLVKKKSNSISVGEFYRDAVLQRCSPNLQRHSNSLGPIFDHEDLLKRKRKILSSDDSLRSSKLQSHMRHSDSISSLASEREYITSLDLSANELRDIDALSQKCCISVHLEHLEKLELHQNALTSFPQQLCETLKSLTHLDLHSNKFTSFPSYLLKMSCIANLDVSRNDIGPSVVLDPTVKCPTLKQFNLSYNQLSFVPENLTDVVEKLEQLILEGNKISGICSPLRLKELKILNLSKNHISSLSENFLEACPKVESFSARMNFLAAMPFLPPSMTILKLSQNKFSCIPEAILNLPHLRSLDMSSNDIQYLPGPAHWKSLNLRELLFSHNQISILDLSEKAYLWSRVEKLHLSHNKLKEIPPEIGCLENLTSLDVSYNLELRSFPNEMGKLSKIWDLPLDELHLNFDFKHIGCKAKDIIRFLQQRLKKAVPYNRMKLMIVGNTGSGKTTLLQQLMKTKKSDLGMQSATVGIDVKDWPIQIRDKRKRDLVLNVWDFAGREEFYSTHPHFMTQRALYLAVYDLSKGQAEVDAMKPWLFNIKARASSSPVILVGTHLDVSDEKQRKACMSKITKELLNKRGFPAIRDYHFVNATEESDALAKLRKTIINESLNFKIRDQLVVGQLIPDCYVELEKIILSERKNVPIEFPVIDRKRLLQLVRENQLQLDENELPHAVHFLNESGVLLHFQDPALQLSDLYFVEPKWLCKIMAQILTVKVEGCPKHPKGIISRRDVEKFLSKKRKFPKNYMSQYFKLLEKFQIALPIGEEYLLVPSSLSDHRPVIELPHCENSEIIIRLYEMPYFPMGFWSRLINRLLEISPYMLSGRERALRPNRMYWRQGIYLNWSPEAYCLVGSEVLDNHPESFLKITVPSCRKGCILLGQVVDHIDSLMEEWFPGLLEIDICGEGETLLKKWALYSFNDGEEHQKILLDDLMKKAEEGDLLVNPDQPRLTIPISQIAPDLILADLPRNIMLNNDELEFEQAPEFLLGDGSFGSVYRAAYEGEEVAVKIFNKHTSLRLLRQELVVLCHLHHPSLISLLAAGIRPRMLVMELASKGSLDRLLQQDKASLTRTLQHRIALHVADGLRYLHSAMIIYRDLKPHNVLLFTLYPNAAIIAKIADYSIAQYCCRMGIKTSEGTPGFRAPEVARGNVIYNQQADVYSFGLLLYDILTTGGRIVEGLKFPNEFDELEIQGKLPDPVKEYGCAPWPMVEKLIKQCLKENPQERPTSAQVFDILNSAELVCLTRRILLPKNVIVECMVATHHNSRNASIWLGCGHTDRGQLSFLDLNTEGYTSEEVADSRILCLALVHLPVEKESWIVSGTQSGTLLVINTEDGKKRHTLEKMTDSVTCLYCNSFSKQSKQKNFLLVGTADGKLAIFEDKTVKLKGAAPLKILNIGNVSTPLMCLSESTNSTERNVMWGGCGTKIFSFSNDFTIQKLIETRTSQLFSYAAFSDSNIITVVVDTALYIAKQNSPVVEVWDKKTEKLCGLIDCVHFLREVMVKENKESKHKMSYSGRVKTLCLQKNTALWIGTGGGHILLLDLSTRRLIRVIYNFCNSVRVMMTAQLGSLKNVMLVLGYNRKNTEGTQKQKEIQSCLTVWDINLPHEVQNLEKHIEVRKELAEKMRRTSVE
RAF proto-oncogene serine/threonine-protein kinase (Homo sapiens), sequence (P04049 whole entry): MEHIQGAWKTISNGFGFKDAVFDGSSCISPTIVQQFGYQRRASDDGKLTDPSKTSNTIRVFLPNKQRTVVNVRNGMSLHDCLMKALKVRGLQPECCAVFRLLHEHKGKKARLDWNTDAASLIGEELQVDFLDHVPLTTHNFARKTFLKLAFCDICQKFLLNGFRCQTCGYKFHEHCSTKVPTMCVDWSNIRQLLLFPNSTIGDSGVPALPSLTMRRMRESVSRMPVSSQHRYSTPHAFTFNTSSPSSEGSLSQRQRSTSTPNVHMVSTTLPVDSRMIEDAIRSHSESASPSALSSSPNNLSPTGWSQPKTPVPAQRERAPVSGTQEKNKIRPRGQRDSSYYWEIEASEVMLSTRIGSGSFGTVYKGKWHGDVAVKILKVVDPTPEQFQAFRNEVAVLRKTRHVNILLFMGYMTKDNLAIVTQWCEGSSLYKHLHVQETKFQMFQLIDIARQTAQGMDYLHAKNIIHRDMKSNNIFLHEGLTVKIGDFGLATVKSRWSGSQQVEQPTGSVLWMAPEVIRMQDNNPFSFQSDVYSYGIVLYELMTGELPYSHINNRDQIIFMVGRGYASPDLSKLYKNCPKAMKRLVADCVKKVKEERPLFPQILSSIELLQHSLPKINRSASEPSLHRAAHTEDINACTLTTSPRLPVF
Tyrosine-protein kinase Yes (Homo sapiens), sequence (P07947 2-543 limits assumed): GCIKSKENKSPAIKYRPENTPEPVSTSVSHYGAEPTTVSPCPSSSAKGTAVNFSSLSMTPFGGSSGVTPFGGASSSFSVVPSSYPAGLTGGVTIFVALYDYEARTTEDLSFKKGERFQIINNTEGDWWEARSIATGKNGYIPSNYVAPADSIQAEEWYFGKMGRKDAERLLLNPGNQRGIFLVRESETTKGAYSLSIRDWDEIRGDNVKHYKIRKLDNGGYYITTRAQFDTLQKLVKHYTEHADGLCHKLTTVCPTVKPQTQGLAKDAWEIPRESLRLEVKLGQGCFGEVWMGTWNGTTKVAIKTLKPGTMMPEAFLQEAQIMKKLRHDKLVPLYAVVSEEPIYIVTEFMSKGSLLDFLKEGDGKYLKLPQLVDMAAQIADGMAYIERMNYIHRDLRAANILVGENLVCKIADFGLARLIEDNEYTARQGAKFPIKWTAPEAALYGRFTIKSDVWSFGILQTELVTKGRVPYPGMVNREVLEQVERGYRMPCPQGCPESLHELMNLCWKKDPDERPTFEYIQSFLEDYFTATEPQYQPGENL
Leucine-rich repeat serine/threonine-protein kinase 2 (Homo sapiens), sequence (Q5S007 whole entry): as the sequence (Q5S007 whole entry G2019S) above, with S2019G counted along it
Serine/threonine-protein kinase B-raf (Homo sapiens), P15056 [V600E], sequence (P15056 whole entry V600E): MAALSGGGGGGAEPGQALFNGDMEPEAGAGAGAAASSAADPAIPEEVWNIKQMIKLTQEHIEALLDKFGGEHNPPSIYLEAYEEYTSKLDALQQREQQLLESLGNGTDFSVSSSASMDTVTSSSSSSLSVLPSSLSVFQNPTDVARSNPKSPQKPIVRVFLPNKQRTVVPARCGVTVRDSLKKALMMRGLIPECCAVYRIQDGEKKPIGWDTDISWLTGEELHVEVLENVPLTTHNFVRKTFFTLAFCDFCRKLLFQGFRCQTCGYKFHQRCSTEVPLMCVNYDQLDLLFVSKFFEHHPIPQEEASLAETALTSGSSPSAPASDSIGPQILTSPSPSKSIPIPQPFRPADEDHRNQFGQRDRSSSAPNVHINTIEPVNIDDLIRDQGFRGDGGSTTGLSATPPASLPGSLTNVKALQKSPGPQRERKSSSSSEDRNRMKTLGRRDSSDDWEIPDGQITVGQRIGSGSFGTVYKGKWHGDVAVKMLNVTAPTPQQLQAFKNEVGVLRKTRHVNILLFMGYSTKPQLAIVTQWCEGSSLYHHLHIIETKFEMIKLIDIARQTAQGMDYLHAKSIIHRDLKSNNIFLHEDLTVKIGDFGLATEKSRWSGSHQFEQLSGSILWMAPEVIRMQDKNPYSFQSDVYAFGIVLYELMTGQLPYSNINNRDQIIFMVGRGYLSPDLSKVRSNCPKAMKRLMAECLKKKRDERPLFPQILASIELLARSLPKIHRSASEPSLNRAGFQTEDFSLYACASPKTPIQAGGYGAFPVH
Serine/threonine-protein kinase B-raf (Homo sapiens), sequence (P15056 whole entry): as the sequence (P15056 whole entry V600E) above, with E600V counted along it

Row | SMILES | inhibition [1] [%] | inhibition [2] [%] | inhibition [3] [%] | inhibition [4] [%] | inhibition [5] [%] | inhibition [6] [%] | inhibition [7] [%] | inhibition [8] [%] | inhibition [9] [%] | inhibition [10] [%] | inhibition [11] [%] | inhibition [12] [%] | inhibition [13] [%] | inhibition [14] [%] | inhibition [15] [%] | inhibition [16] [%] | inhibition [17] [%]
1 | NC(=O)c1cccc(Nc2nccc(Nc3cccc4[nH]ncc34)n2)c1 | 54.4 | 32 | 82.5 | -2.28 | 4.64 | -3.03 | 4.38 | -3.72 | 3.75 | -3.86 | -3.49 | -3.26 | 3.19 | 0.85 | 8.7 | 4.42 | 30.9
2 | CC1=C(C(=O)Nc2ccc3[nH]ncc3c2)C(c2ccc(Cl)c(Cl)c2)CC(=O)N1 (stereo not given) | 1.34 | 4.16 | 20 | 0.71 | 2.3 | 5.79 | 31.6 | 6.48 | 31.4 | 4.61 | 2.44 | -3.53 | 0.93 | 2.44 | 4.77 | 0.95 | 8.99
3 | COC(=O)Nc1nc2cc(Oc3ccc(NC(=O)Nc4cccc(C(=O)O)c4)cc3)ccc2[nH]1 | 3.17 | 0 | 2.43 | -4.68 | -4.2 | -0.5 | -1.69 | -0.53 | -0.73 | -0.09 | 0.7 | 1.45 | 0.26 | -4.47 | 4.49 | -2.68 | 3.07
4 | CCn1c(-c2nonc2N)nc2ccncc21 | -0.39 | 1.81 | -1.91 | 7.67 | 3.68 | 2.92 | 2.33 | 1.64 | 3.84 | 6.58 | 14 | 2.09 | 0.65 | 1.49 | 2.85 | 1.49 | 6.2
5 | O=C(Nc1n[nH]c2nc(-c3ccco3)c(Br)cc12)C1CC1 | 4.49 | 4.26 | 13.8 | 1.19 | 3.08 | 5.54 | 5.7 | 6.02 | 5.23 | 1.52 | 2.37 | 5.57 | 1.08 | 2.41 | 2.93 | 2.74 | 6.98
6 | Nc1nc(-c2ccc3c(c2)C(=Cc2cc(Br)c(O)c(Br)c2)C(=O)N3)cs1 | 2.67 | -4.7 | 6.08 | 0.01 | -1.62 | 4.51 | 13.7 | 3.07 | 14.7 | 2.35 | 26.7 | 3.08 | -0.15 | 0.74 | 14.2 | 10.3 | 43.5
7 | Cn1cc(C=C2C(=O)Nc3cccnc32)c2ccccc21 | 13.2 | 5.4 | 45.1 | 1.96 | 11.5 | 3.28 | 6.52 | 2.79 | 5.11 | -3.3 | – | 6.41 | 5.04 | 8.55 | 20.8 | 15 | 55.4
8 | COc1ccc2cc(-c3c(-c4ccncc4)nc(-c4ccc([S+](C)[O-])cc4)n3C)ccc2c1 (stereo not given) | 0.86 | 2.16 | 8.42 | 1.94 | 2.34 | 3.84 | 5.05 | 4.92 | 4.5 | 0.38 | 9.73 | 3.57 | 1.12 | 2.6 | 4.23 | 3.37 | 5.02
9 | CCn1c(-c2nonc2N)nc2c(N3CCCC3)nccc21 | -1.5 | -4.35 | 4.6 | 1.14 | 2.3 | 0.2 | 4.02 | -2.4 | -2.63 | -1.29 | -1.43 | 1.9 | -0.28 | -2.19 | 2.91 | 0.77 | 1.57
10 | COC(=O)Nc1nc2cc(Oc3cccc(NC(=O)Nc4cc(C(F)(F)F)ccc4F)c3)ccc2[nH]1 | -0.81 | 0.2 | 3.07 | 0.93 | 1.74 | -0.27 | 4.25 | 0.34 | 6.29 | -0.45 | – | 3.51 | -0.12 | 0.62 | 1.81 | 2.19 | 4.67
11 | COc1ccc(COc2ccc(Cc3cnc(N)nc3N)cc2OC)cc1 | 0.77 | -0.39 | -3.3 | 3.08 | 4.05 | -1.31 | -0.42 | -1.07 | 0.7 | 1.84 | – | 1.04 | 0.89 | 4.88 | 5.38 | 3.29 | 5.32
12 | c1cnn2ncc(-c3ccnc(Nc4ccc5c(c4)OCCO5)n3)c2c1 | 25 | 6.25 | 18.3 | 0.79 | 9.39 | 9.37 | 33.3 | 8.24 | 31 | -0.29 | – | -2.01 | 7.85 | 12.2 | 19.8 | 16.6 | 61.4
13 | CC(C)=Cc1cccc2c1/C(=N/Nc1ccc(S(N)(=O)=O)cc1)C(=O)N2 | 9.24 | 2.28 | 18 | 4.6 | 4.98 | 0.07 | 2.13 | 0.1 | 2.83 | 3.26 | -1.14 | -0.76 | 0.79 | 14.9 | 65.4 | 17.7 | 60.9
14 | CCCN1CCC=C(c2ccc(Nc3nc(Nc4ccccc4C(N)=O)c4cc[nH]c4n3)c(C)c2)C1 | 9.79 | 1.14 | 5.4 | 5.54 | 27.4 | 8.31 | 33.4 | 7.56 | 28.2 | 5.61 | 3.95 | 2.14 | 5.18 | 77.6 | 87.8 | 63.6 | 63.6
15 | COc1cc2c(cc1Nc1nc(N3CCc4ccccc43)c3cc[nH]c3n1)N(C(=O)CN(C)C)CC2 | 1.54 | -0.07 | -1.83 | 1.18 | – | 1.69 | 2.22 | 1.91 | 1.68 | -4.52 | -4.34 | -0.95 | 0.98 | 17.6 | 19.3 | 18.2 | 57.1
